57 compounds from ChEMBL document CHEMBL1157539, “Thousands of chemical starting points for antimalarial lead identification” (Nature, 2010) can be followed below.

Broadly, the inhibition is the drop in the measured response relative to a control, in per cent. High values mean strong suppression, low ones little suppression.

Where “and” joins values, the source holds several entries; their conditions need not be identical. Equal values may be shown once. The whole screen tested about 13,000 compounds, of which fewer than 10 showed an effect of 50% or more. A selection follows.

In the test the test system is Plasmodium falciparum. The test can be described thus: GSK_TCMDC: Inhibition of Plasmodium falciparum 3D7 LDH activity, using an LDH reporter assay. Test compounds present at 2uM. The class given is functional, organism-based.
Compound `Cc1ccc(Cl)c2sc(N3CCN(C(=O)c4ccc([N+](=O)[O-])o4)CC3)nc12` yielded an inhibition of 0%.
The compound `O=C(c1ccc([N+](=O)[O-])o1)N1CCN(c2nc3c(F)cc(F)cc3s2)CC1` had an inhibition of 0%.
Compound `O=C(/C=C/c1ccc(I)cc1)NCCCCCN1CCC(c2c[nH]c3ccc(O)cc23)CC1` yielded an inhibition of 2%.
As for `CN1CCN(CC(=O)Nc2cccc(-c3ccc(-c4nc5cc(F)ccc5[nH]4)cc3)c2)CC1`, the inhibition amounted to 6%.
`CCN(CC)CCN(CCN(CC)CC)c1ccc(-c2nc3cc(Cl)c(Cl)cc3[nH]2)cc1` displayed an inhibition of 2%.
Compound `Cc1ccc(-c2nc3cc(C(=O)NC4CCC(N5CCCc6ccc(C#N)cc6C5)CC4)ccc3[nH]2)cc1` (configuration not stated) yielded an inhibition of 0%.
As for `CN(CCc1ccccn1)Cc1ccc(-c2ccc(-c3nc4ccccc4[nH]3)s2)cc1`, the inhibition came to 6%.
With `CC(C)(C)OC(=O)NCc1ccc(Nc2nnc(-c3cccc(C(=O)NCCC(c4ccccc4)c4ccccc4)c3)o2)cc1` the figure was 0%.
`FC(F)(F)c1ccc2[nH]c(-c3cccc(-c4ccc(CNCC5CCCO5)cc4)c3)nc2c1` (configuration not stated): the inhibition stood at 0%.
Compound `NCC1CCCN1Cc1cccc(-c2ccc(-c3nc4cc(C(F)(F)F)ccc4[nH]3)s2)c1` (configuration not stated) registered an inhibition of 0%.
Turning to `O=c1sn(-c2csc3ccccc23)c2ccccc12`, the inhibition was 0%.
`COc1cc(NC(=O)C(c2ccc(Cl)cc2)C(C)C)cc(OC)c1` (configuration not stated) had an inhibition of 0%.
`CC1(C)NC(N)=NC(=N)N1OCCCc1c(Cl)cccc1Cl` gave an inhibition of 3%.
With `Cn1cc(Br)c(-c2cccc(Nc3ccnc4cc(-c5nccs5)ccc34)c2)n1` the figure was 0%.
`CC1(C)[C@H]2CC[C@@H](CNc3nc(NCCc4c[nH]cn4)nc(Nc4ccc(Oc5ccccc5)cc4)n3)[C@@H]1C2`: the inhibition worked out at 3%.
On to `O=C(CC1NC(=O)c2ccccc21)Nc1ccc(-c2ccc(-c3nc4cc(C(F)(F)F)ccc4[nH]3)cc2)cc1` (configuration not stated), for which the inhibition was 0%.
With `CC(C)CNCc1ccc(-c2cccc(-c3nc4ccccc4[nH]3)c2)cc1` the figure was 0%.
`Cc1cc2ccccc2n1CC(=O)N1CC(C(=O)N2CCCCC2)Oc2ccccc21` (configuration not stated) returned an inhibition of 2%.
Then `CC1(C)CCC(C)(C)c2c1ccc(C1CCN(CCCCNC(=O)c3ccc(-c4ccc(C#N)cc4)cc3)CC1)c2O`, with 7%; and `c1cc(-c2ccc(CN3CCN(c4ccncc4)CC3)cc2)cc(-c2nc3ccccc3[nH]2)c1`, with 0%.
`FC(F)(F)c1ccc2[nH]c(-c3ccc(-c4ccc(CNCc5cnn(-c6ccccc6)n5)cc4)cc3)nc2c1` came in with an inhibition of 0%.
For `OCc1ccc(-c2cncc(Nc3cccc(Cl)c3)c2)cc1`, the inhibition was determined as 0%.
`CNCCNCc1ccc(-c2ccc(-c3nc4cc(F)ccc4[nH]3)s2)cc1` displayed an inhibition of 2%.
`CC(C)CCNC(=N)Nc1ccc(OCCCCCOc2ccc(NC(=N)NCCC(C)C)cc2)cc1` gave an inhibition of 6%.
`CCOC(=O)c1ccc(NC(=O)Nc2cccc(-c3cccc(-c4nc5cccc(C)c5[nH]4)c3)c2)cc1` had an inhibition of 0%.
In turn, `CC(=NNc1nc2ccccc2s1)c1ccccn1` registered an inhibition of 0%.
Compound `Cn1cccc1C(=O)C(=O)Nc1ccc(-c2ccc(-c3nc4cc(F)ccc4[nH]3)cc2)cc1` showed an inhibition of 0%.
The compound `COC(=O)c1cccc(CNCc2cccc(-c3cccc(-c4nc5cc(C(F)(F)F)ccc5[nH]4)c3)c2)c1` registered an inhibition of 6%.
Regarding `COc1ccc2nccc(N/N=C/c3cccc([N+](=O)[O-])c3)c2c1`, the inhibition stood at 0%.
For the compound `CC(Cl)=CCc1c(C)nc2c(ccc3ccccc32)c1O`, the inhibition was 8%.
In turn, `Cc1cccc2nc(-c3ccc(-c4cccc(NC(=O)Nc5ccccc5)c4)cc3)[nH]c12` yielded an inhibition of 9%.
Compound `CCOc1ccc2[nH]c(C)cc(=NN=Cc3cccc(F)c3)c2c1` had an inhibition of 0%.
With `COc1ccc2nc3cc(Cl)ccc3c(NCCCCCCNc3c4ccc(Cl)cc4nc4ccc(OC)cc34)c2c1` the figure was 0%.
For `c1ccc(-c2ccc(CNCc3ccc(-c4cccc(-c5nc6ccccc6[nH]5)c4)cc3)s2)nc1`, the inhibition turned out to be 0%.
Take `CN(C)c1ccc(CN2CCCCC(NC(=O)c3cc(-c4ccccc4Cl)cs3)C2)cc1` (configuration not stated): the inhibition is 0%.
Consider `N=C(N)Nc1ccc(CCc2ccc(NC(=N)N)cc2)cc1`, for which the inhibition came to 0%.
In turn, `COc1ccc2nccc([C@@H](O)CN3CCC(NC(=O)/C=C/c4ccc5ccccc5n4)CC3)c2c1` returned an inhibition of 1%.
For `N#Cc1ccc(N/C(=N\c2ccc(-c3ccccc3)cc2)NCCc2c[nH]c3ccccc23)c(O)c1`, the inhibition was found to be 6%.
In turn, `Cc1cccc2nc(-c3cccc(-c4ccc(CNCCNC(=O)c5ccnn5C)cc4)c3)[nH]c12` registered an inhibition of 0%.
Compound `NC1CCCN(Cc2ccc(-c3ccc(-c4nc5cc(F)ccc5[nH]4)s3)cc2)C1` (configuration not stated) came in with an inhibition of 1%.
`COc1ccccc1CCNc1nc(C)cc(N[C@@H](Cc2ccccc2)C(=O)NCCOc2ccccc2)n1` came in with an inhibition of 4%.
The compound `O=C(Cn1c(SCc2cccc(F)c2F)cc(=O)c2ccccc21)N(CCn1ccnc1)Cc1ccc(-c2ccc(C(F)(F)F)cc2)cc1` came in with an inhibition of 0%.
Then `O=C(Nc1ccc(Cn2ncc(N3CCCNCC3)c(Cl)c2=O)cc1)Nc1ccc(-c2ccccc2)cc1`, with 0% and 8%.
With `O=C(OCc1ccccn1)c1nc2ccccc2[nH]1` the figure was 0%; with `O=C(NCc1cccs1)[C@H](Cc1ccccc1)Nc1ccnc(NCCc2ccccc2)n1`, 0%; with `Cc1cc(N2CCCC2)nc(NC(=N)Nc2cccc(C(F)(F)F)c2)n1`, 1%.
For `Cn1ncc2ccc(Nc3nccc(-c4ccc5c(c4)c(N)nn5C)n3)cc21`, the inhibition was determined as 0%.
Regarding `Cn1c(Cc2ccccc2)nnc1Sc1ccc(C#N)c([N+](=O)[O-])c1`, the inhibition was determined as 0%.
Compound `O=C(NCCN1CCCC1)c1cccc(-c2ccc(-c3nc4cc(F)ccc4[nH]3)cc2)c1` came in with an inhibition of 0%.
Turning to `CCOc1ccc2nc3cc(NC(=O)c4ccco4)ccc3c(N)c2c1`, the inhibition was found to be 0%.
As for `Cc1cccc2nc(-c3ccc(-c4cccc(CN5CCN(c6ccncc6)CC5)c4)s3)[nH]c12`, the inhibition was found to be 6%.
Consider `Cc1ccc(CN2CCN(Cc3cccc(NC(=O)c4cccs4)c3)CC2)cc1C`, for which the inhibition came to 2%.
`CCN(CC)CCCC(C)Nc1c2ccccc2nc2c1ccc1ccccc12` (configuration not stated) returned an inhibition of 3%.
Then `CCOc1ccccc1NC(=O)C(Sc1nc(C)cc(C)c1C#N)c1ccccc1` (configuration not stated), with 0%; and `O=C(/C=C/c1ccc(Cl)c(Cl)c1)NCCCCCN1CCC(CCNC(=O)Cc2ccc(Cl)cc2)CC1`, with 0%.
`COc1ccc(CN2CCCN(Cc3cccc(NC(=O)c4ccc(Cl)c(Cl)c4)c3)CC2)cc1` returned an inhibition of 5%.
In turn, `CCN(CCCN1CCCCC1)c1cc(C)nc(Nc2cccc(C(F)(F)F)c2C)n1` returned an inhibition of 0%.
